Screens (PubChem BioAssay)
DT40 TDP1 CPT: DT40-hTDP1 cell growth loss with CPT. hit rate 12% among 420,000. chicken DT40 Tdp1-/-;hTDP1 cells + 20 nM CPT, ATP luminescence, 48 h. Potency, µM (top dose mostly 46.2 µM), for inactives: at the highest dose activity change, negative = growth inhibition, hits mostly inhibitors; also: nearly all actives have a fitted effect of over 55% in size
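Chicken DT40 Tdp1-/- cells stably complemented with human TDP1 were seeded at 400 cells/well in medium containing 20 nM camptothecin, exposed to pin-transferred compounds, and grown at 37 °C for at least 48 hr. Viability was read as ATP luminescence.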
TDP1 cell noCPT: qHTS for Inhibitors of human tyrosyl-DNA phosphodiesterase 1 (TDP1): qHTS in cells in absence of CPT. Potency, µM (titrated, usually from 46.2 µM), inactives show at the highest dose activity change, negative = growth inhibition, hits mostly inhibitors. AID 686978, 2013. hit rate 15% among 420,000. DT40 Tdp1-/- hTDP1 cells, no CPT, ATP luminescence, 48 h; also: nearly all actives have a fitted effect of over 55% in size
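Growth kinetics read by CellTiter-Glo luminescence after ≥48 hr at 37 °C. Cells: DT40 Tdp1-/- stably carrying human TDP1, 400 per well, compound exposure in the absence of CPT (DMSO vehicle).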
GCN5L2 inh: blocks human GCN5L2 histone acetyltransferase | Q92830 | GCN5L2 HAT assay, ThioGlo1 CoA-SH fluorescence | Potency, µM (top dose mostly 58.9 µM), for inactives: at the top dose activity change, negative = inhibition, most hits filed as inhibitors | hit rate 0.21% among 390,000 | AID 504327
Target sequence (Q92830 whole entry, looked up): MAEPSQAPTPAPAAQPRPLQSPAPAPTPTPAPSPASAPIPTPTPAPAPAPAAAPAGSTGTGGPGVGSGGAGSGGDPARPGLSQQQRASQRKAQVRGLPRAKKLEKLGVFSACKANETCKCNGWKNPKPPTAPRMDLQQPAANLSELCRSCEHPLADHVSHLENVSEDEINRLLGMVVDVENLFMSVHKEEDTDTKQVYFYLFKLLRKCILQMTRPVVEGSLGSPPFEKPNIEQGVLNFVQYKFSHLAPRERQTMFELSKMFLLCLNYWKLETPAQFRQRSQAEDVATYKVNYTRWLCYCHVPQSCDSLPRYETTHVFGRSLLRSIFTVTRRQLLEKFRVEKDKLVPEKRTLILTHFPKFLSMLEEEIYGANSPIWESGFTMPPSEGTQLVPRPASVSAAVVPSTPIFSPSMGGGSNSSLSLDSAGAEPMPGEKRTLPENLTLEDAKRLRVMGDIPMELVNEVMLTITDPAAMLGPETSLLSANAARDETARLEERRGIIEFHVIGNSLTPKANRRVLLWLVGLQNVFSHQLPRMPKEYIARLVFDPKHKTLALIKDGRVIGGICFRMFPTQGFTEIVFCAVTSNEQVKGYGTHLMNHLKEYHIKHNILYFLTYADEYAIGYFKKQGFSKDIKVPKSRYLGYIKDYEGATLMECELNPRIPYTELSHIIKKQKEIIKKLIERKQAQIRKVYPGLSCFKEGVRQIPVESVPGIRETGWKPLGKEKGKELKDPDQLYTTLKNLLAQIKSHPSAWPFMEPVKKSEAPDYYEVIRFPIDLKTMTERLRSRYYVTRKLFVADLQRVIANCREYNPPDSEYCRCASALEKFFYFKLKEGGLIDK
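Enzyme at 20nM final was mixed with library compounds for 15 min at room temperature. Peptide H3(1-25) at 75uM, acetyl-CoA at 70uM and ThioGlo1 at 50uM were then added. Plates were read immediately and after 20 min (Ex340nm/Em540nm).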
TDP1 inh: TDP1 (human) enzyme inhibition; Q9NUW8; recombinant TDP1, AlphaScreen DNA substrate cleavage; Potency, µM (doses to about 130 µM), for the others: at the highest dose activity change, negative = inhibition, actives largely listed as inhibitors; hit rate 0.28% among 350,000; AID 485290; also: nearly all actives have a fitted effect of over 40% in size
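Enzyme-compound mixtures sat 15 min at room temperature, followed by a 5 min reaction with 15 nM final substrate and 10 min with AlphaScreen beads. Recombinant human Tdp1 was used at 1 nM final.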
VDR inhibitor: blocks the human vitamin D receptor; P11473; VDR-SRC2-3 peptide fluorescence polarization, 2 h; Potency, µM, for inactives: max response, negative = inhibition, actives largely listed as inhibitors; hit rate 0.93% among 400,000
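Fluorescence polarization assay measuring small-molecule disruption of VDR binding to the coregulator peptide SRC2-3. Compounds were pin-transferred (23 nl) into the reagent mix and incubated 2 h at room temperature before reading.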
PLK1 PBD inh: blocks phosphopeptide binding to human PLK1 polo-box domain; P53350; Plk1 PBD binding of FITC phosphopeptide, fluorescence polarization; Potency, µM, inactives show max response, negative = inhibition, usual class: inhibitors; hit rate 2.8% among 360,000; AID 720504; also: series mostly up to about 57 µM; nearly all actives have a fitted effect of over 65% in size
The depositor's hits bear a star; ? = inconclusive; nt = not tested or not shown; [ ] = another dose, or the depositor's remark. The list is not random: actives were taken first. Their share in the collection is about 18%. Calls follow the shape of the dose curve; as a rule, active = well fitted curve in the direction sought with a large enough effect; inconclusive = small, poorly fitted or top-dose-only effect, or another doubt; inactive = no such curve, though single readings can be large; an effect the other way counts as inactive or inconclusive. % is scaled to controls: 0 for no effect and ±100 for the full control effect; potency is read from the fitted curve at half-maximal effect.

SMILES	DT40 TDP1 CPT	TDP1 cell noCPT	GCN5L2 inh	TDP1 inh	VDR inhibitor	PLK1 PBD inh
Nc1nsc2ccccc12	3.3µM*	2.2µM*	-10%	0%	-96%	-11%
O=C1CC(N2CCN(Cc3ccccc3)CC2)C(=O)N1c1ccccc1 (stereo not drawn)	2%	-2%	-5%	1%	-17%	-3%
CC1CCCC12NC(=O)NC2=O (stereo not drawn)	-24%	6%	nt	nt	-1%	-1%
COc1cc(NC(=O)CSc2nc3ccccc3nc2Cc2ccccc2OC)cc(OC)c1	?	?	-2%	-8%	10%	nt
CN(C)c1ccc(C=NC2CCc3ccccc32)cc1 (stereo not drawn)	-1%	-20%	nt	nt	nt	nt
CC1CCN(C(=O)c2cc(-c3cccc(Cl)c3)on2)CC1	?	?	-4%	4%	-9%	nt
C=CCNc1nnnc2c1sc1nc(N3CCOCC3)c3c(c12)CCCC3	18%	13µM*	-2%	-3%	-4%	-7%
COC(=O)c1cc2ccsc2n1CC(=O)Nc1cc(Cl)ccc1OC	7.3µM*	13µM*	-3%	5%	-3%	3%
Cc1ccc(-c2nnc3c(C(F)(F)F)nc4ccccc4n23)cc1	21µM*	21µM*	-8%	6%	-7%	-8%
CCOC(=O)c1ccc(NC(=O)CC2Nc3ccccc3NC2=O)cc1 (stereo not drawn)	?	?	-4%	nt	-25%	nt
Cc1cc(C)c(C(=O)/C=C/c2cccc3ccccc23)c(=O)[nH]1	16µM*	9.2µM*	-4%	8%	?	-10%
CCc1nc2ccc(C(=O)NC3CCN(Cc4ccccc4)CC3)cn2c1N(C)Cc1cccs1	?	16µM*	nt	nt	nt	-15%
NC(=O)CC(NC(=O)Cc1cccc2ccccc12)c1ccc(NC2CCCCC2)c([N+](=O)[O-])c1 (stereo not drawn)	?	?	1%	8%	15%	-2%
CC(C)(C)OC(=O)NCCCC[C@H](NC(=O)c1[nH]cnc1C(=O)Nc1ccc(CNC(=O)OC(C)(C)C)cc1)C(=O)OC(C)(C)C	5.8µM*	4.6µM*	-5%	11%	-6%	-2%
N=c1c(S(=O)(=O)c2ccc(Br)cc2)cc2c(=O)n3ccccc3nc2n1C1CCCCC1	?	?	-2%	2%	-11%	-3%
C[C@@H](c1ccccc1)N1C(=O)[C@H]2[C@H]3[C@H](O)[C@H](O)C/C(=N/NC(=O)OCc4ccccc4)[C@@H]3CC[C@@H]2C1=O	nt	nt	nt	11%[21 µM]	nt	nt
COc1ccc2c(c1)c1c(c(=O)n(-c3ccc(F)c(Cl)c3)c(=O)n1Cc1ccccc1F)n2C	?	?	-4%	6%	-5%	nt
NC(Cc1ccc(C(F)(F)F)cc1)c1csc(NC(=O)Nc2ccccc2Cl)n1 (stereo not drawn)	?	21µM*	nt	nt	nt	7%
O=C(NCC(=O)N1CCN(C(c2ccccc2)c2ccccc2)CC1)c1ccccc1Br	?	21µM*	nt	nt	nt	5%
Cc1cc(N2C(=O)C3C4CCC(C4)C3C2=O)no1 (stereo not drawn)	35%	-12%	3%	-4%	-8%	-18%
CCOC(=O)c1ccccc1S(=O)(=O)N1CCN(c2nc(-c3cccs3)nc3ccccc23)CC1	11µM*	11µM*	nt	1%	0%	nt
CCOC(=O)N1CC=C2C(C#N)=C(N)C(C#N)(C#N)[C@H](c3ccc(OC(C)C)c(OCC)c3)[C@H]2C1	-114%	?	-1%	0%	?	-6%
O=C(O)c1cc(-c2ccc(Cl)cc2)n(-c2cccc(Cl)c2)n1	?	-20%	20%	nt	-12%	-18%
O=C(COc1ccc(S(=O)(=O)N2CCOCC2)cc1)Nc1ccc(Br)cc1	?	?	-8%	0%	-20%	-5%
Cc1cccc(OC(C)C(=O)Nc2nonc2-c2ccc(Br)cc2)c1C (stereo not drawn)	26µM*	16µM*	-9%	6%	25%	nt
SMILES	DT40 TDP1 CPT	TDP1 cell noCPT	GCN5L2 inh	TDP1 inh	VDR inhibitor	PLK1 PBD inh
COc1ccc(/C=C2/SC(=S)N(NS(=O)(=O)c3ccccc3)C2=O)cc1	5%	-11%	-8%	0%	?	?
CCN(CC)S(=O)(=O)c1ccc2c(c1)c(=O)c(C(=O)N1CCN(c3ccc(F)cc3)CC1)cn2C	-17%	-27%	-4%	5%	-6%	nt
O=C(NC(=S)Nc1cccc(NC(=S)NC(=O)c2ccco2)n1)c1ccco1	-18%	5.2µM*	-8%	-2%	1%	-20%
CC1(C(=O)NS(=O)(=O)c2ccccc2)CCN1C(=O)Cc1cccs1 (stereo not drawn)	-3%	-2%	nt	nt	nt	-5%
CC(C)CCN1C(Nc2ccccc2)=NC[C@@H]1C	-22%	?	-3%	nt	-7%	-3%
CCCC(NC(=O)C(C)Sc1nnnn1C1CC1)c1ccccc1 (stereo not drawn)	-6%	-27%	0%	0%	-18%	-3%
O=C(NCCN1CCOCC1)c1cccc(S(=O)(=O)NCc2ccccc2)c1	6%	0%	-6%	0%	5%	1%
O=C(COc1ccc(F)c(Cl)c1)Nc1ccc(N2CCOCC2)cc1	16µM*	?	1%	3%	4%	1%
Cc1ccc(OCCn2c(C3CC(=O)N(Cc4ccc(F)cc4)C3)nc3ccccc32)c(C)c1 (stereo not drawn)	26µM*	21µM*	-7%	6%	25%	nt
Cc1csc2nc(-c3ccc(NS(=O)(=O)c4cc(F)ccc4F)cc3)cn12	-10%	-22%	-4%	5%	-4%	nt
COc1ccc(C2CCc3cc4c(cc3C2=NOC(C)=O)OCO4)cc1OC (stereo not drawn)	21µM*	15µM*	nt	nt	nt	-2%
COc1ccc(Cn2c(O)c(/C=N/NC(=O)c3cccnc3)c3ccccc3c2=O)cc1	15µM*	23µM*	-7%	11%	-24%	9%
Nc1ncnc2c1ncn2C1OCC(O)C1O (stereo not drawn)	18µM*	13µM*	nt	nt	nt	7%
CCCNC(=O)C1(C)CCN(C(=O)c2c(Cl)cccc2Cl)C1 (stereo not drawn)	0%	6%	nt	nt	nt	-15%
CC(C)(C)OC(=O)NCc1ccc(NC(=O)c2nc[nH]c2C(=O)NCCCCCCNC(=O)c2[nH]cnc2C(=O)Nc2ccc(CNC(=O)OC(C)(C)C)cc2)cc1	5.8µM*	5.8µM*	-1%	-1%	-7%	-9%
Cc1cc(C(=O)COc2ccc(F)cc2Br)c(C)n1C1CC1	15µM*	10µM*	-1%	-1%	-15%	-5%
COc1cc(C2CC(=O)Nc3cc4c(cc32)OCCO4)cc(OC)c1O (stereo not drawn)	?	21µM*	-9%	2%[12.3 µM]	-15%	nt
COc1cccc(CNc2ncc(-c3ccc(Br)cc3)n2C)c1	?	?	0%	7%	12%	nt
